# Rows were chosen to be rich in hits. Some 7.9% of all compounds tested hit in one or more screens of this group.
# HT1080 IDH1KD tx: toxicity to HT-1080 IDH1 knockdown cells (counter line). HT-1080 IDH1 knockdown viability, ATP luminescence, 48 h. Potency, µM (doses to about 46.1 µM), for inactives: top-dose activity, negative = toxicity, actives largely listed as cytotoxic. hit rate 2% among 360,000;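 further: 0% = DMSO wells and -100% = cell-free medium wells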
#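 CellTiter-Glo luminescence after 48 h compound exposure at 37 degrees C of IDH1-knockdown HT-1080 cells in 5% FBS RPMI. %Activity scaled between DMSO wells and cell-free media wells, with curves fitted and assigned curve classes.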
# KB-V1 cytotox: KB-V1 MDR subline cytotoxicity. KB-V1 MDR cells viability, CellTiter-Glo, 72 h. Potency, µM (doses to about 46.1 µM), hits mostly cytotoxic. hit rate 3.4% among 400,000. AID 1347076; further: on the % scale 0 is the no-effect control and ±100 the full control effect; nearly all actives have a fitted effect of over 60% in size
#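 Potencies derive from concentration-effect curves fitted to normalized luminescence (CellTiter-Glo) of KB-V1 cells treated for 72 h at 37 degrees C in phenol-red-free DMEM containing 10% FBS.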
# SW480 rereplic: inducers of DNA re-replication in SW480 colon cancer cells. SW480 DNA re-replication, Hoechst DNA content imaging, 48 h. Potency, µM (series often up to 46.1 µM), inactives show top-dose re-replication activation, hits mostly activators. hit rate 1.8% among 340,000; further: % of control where 0% means no effect; nearly all actives have a fitted effect of over 55% in size
#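 Quantitative HTS format with DMSO vehicle controls; 48 hr drug incubation at 37 C, then 40 min Hoechst staining and scanning imager measurement at 405 nm excitation.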
# KB-3-1 tox: KB-3-1 parental cell cytotoxicity; KB-3-1 viability, CellTiter-Glo ATP luminescence, 72 h; Potency, µM (doses to about 46.1 µM), actives largely listed as cytotoxic; hit rate 1.4% among 400,000; further: on the % scale 0 is the no-effect control and ±100 the full control effect; nearly all actives have a fitted effect of over 60% in size
#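 Cytotoxicity in the drug-sensitive parental line KB-3-1 was scored as loss of CellTiter-Glo luminescence following 72 h incubation with compound. Values come from curve fitting of normalized concentration-response data.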
# HT1080-NT tox: kills 2HG-producing HT-1080-NT fibrosarcoma cells | AID 686970 | Potency, µM (top dose mostly 46.1 µM), for inactives: at the top dose activity, negative = less viability, usual class: cytotoxic | HT-1080-NT fibrosarcoma viability, CellTiter-Glo ATP luminescence, 48 h | hit rate 1.6% among 360,000;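 further: NT is the 2HG producing partner of a matched IDH1 knockdown line; 0% = DMSO-treated cells and -100% = media-only wells without cells; nearly all actives have a fitted effect of over 55% in size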
#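 Read-out is CellTiter-Glo luminescence after 10 minutes at room temperature, following 48 hours' compound treatment of HT-1080-NT cells (750 cells/well, RPMI, 5% FBS, 37 degrees C).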
# MCF10A rerep: DNA re-replication induction in MCF 10a cells; AID 624296; Potency, µM (top dose mostly 46.1 µM), for inactives: at the highest dose activity, positive = re-replication, most hits filed as activators; hit rate 2.9% among 350,000; MCF 10A DNA re-replication, Hoechst nuclear intensity, 48 h; further: % of control where 0% means no effect; nearly all actives have a fitted effect of over 50% in size
# The depositor's hits bear a star; i = inactive; u = inconclusive; x = no result shown; ! = not active in a repeat; [ ] = dose if it differs, or a comment. The call rests on the fitted dose curve; in most records, active means well fitted curve in the direction sought with a large enough effect; inconclusive means small, poorly fitted or top-dose-only effect, or another doubt; inactive means no such curve, though single readings can be large; an effect the other way counts as inactive or inconclusive. Potency means the concentration at half of the fitted maximal effect.
SMILES,HT1080 IDH1KD tx,KB-V1 cytotox,SW480 rereplic,KB-3-1 tox,HT1080-NT tox,MCF10A rerep
COc1ccc(S(=O)(=O)N2CCOCC2)cc1NC(=O)Cc1sc(C)nc1-c1ccc(F)cc1,10.5%,11.6µM*,3.6%,u,12.2%,2.9%
O=C(Cn1c(=O)n(CC2CCC(C(=O)NCCc3ccccc3)CC2)c(=O)c2ccccc21)Nc1ccccc1 (stereo not given),x,i,x,i,x,x
CN=C1SC(CC(=O)Nc2ccc(F)cc2F)C(=O)N1/N=C/c1ccc(OC(F)F)c(OC)c1 (stereo not given),-0.7%,i,23.8%,i,-12.9%,4.61µM*
CC(=O)N1N=C(c2ccccc2)CC1c1ccc(F)cc1 (stereo not given),6.2%,i,-2.9%,i,-2.8%,-13.8%
Cc1[nH]c2ccccc2c1/C=N/NC(=O)c1ccccc1,-2.0%,i,1.0%,i,2.8%,2.9%
CC(C#N)Sc1ncnc2sc(-c3ccccc3)cc12 (stereo not given),-19.2%,i,-24.4%,i,-25.0%,8.8%
CCOC(=O)C(Nc1ccc2ccccc2c1)C(=O)OCC,6.7%,i,13µM*,i,-3.7%,4.61µM*
CCc1ccc(C(C)NC(=O)COC(=O)c2ccc(-n3cnnn3)cc2)cc1 (stereo not given),8.2%,u,1.0%,i,1.9%,9.7%
CCCCN(CC)CCNC(=O)c1ccc2c(Cl)c3c(nc2c1)CCC3,23.1µM*,i,0.9%,i,20.6µM*,0.3%
COc1ccccc1NC(=O)C1CCCN(c2ncnc3onc(-c4ccc(F)cc4)c23)C1 (stereo not given),x,i,x,i,x,x
COc1ccccc1CNC(=O)[C@@H]1CCCN1C(=O)C1CCN(S(=O)(=O)c2ccc(C)cc2)CC1,-11.1%,16.4µM*,-0.6%,i,-5.3%,0.5%
CCCSCCCNC(=O)Cn1c(-c2cccs2)cc2ccccc21,x,u,x,i,x,x
C=CC(=O)N1C/C(=C/c2ccccc2)C(=O)/C(=C\c2ccccc2)C1,4.11µM*,u,u,4.11µM*,-1.6%,19.3%
CCN(CCCNC(=O)c1nn(-c2ccc(OC)cc2)c(=O)c2c1c1ccccc1n2C)c1ccccc1,x,i,x,i,x,x
Cc1ccc2nc(C)cc(N/N=C/c3cccc(O)c3)c2c1,20.6µM*,i,17.3%,i,u,5.3%
CN(C)c1ccc(NC(=O)Nc2cccc(Cl)c2)cc1,-10.2%,13µM*,-1.0%,i,u,-1.7%
CCCc1cc(-n2ccnc2C)n2c(nc3ccccc32)c1C#N,-1.7%,i,u,i,23.7%,20.4%
CCc1nc2c(OCc3ccccc3)cccn2c1N(C)C(=O)COc1ccccc1,-14.4%,i,x,i,0.4%,x
CC(C)CN(C(=O)c1ccc(S(=O)(=O)N2CCCC2)cc1)C1CCS(=O)(=O)C1 (stereo not given),20.5%,i,-4.7%,i,-2.0%,-0.5%
Cc1ccc(S(=O)(=O)N2CCCCC2)cc1C(=O)NCCN1CCOCC1,-0.4%,i,-9.8%,i,5.2%,-2.8%
COc1ccc(C(CC(=O)Nc2ccc(F)c(Cl)c2)N2Cc3ccccc3C2=O)cc1OC (stereo not given),x,18.4µM*,x,i,x,x
Cc1ccc(F)cc1C(=O)N1CCOCC1c1cc(C(=O)Nc2ccccc2)no1 (stereo not given),2.5%,i,x,i,2.0%,x
Cc1cc(C)c(C(=O)/C=C/c2ccc(C(C)C)cc2)c(=O)[nH]1,16.4µM*,16.4µM*,u,i,-20.8%,13µM*
CCN1C(=O)C(=Cc2cccc(OC)c2Oc2ccc([N+](=O)[O-])cc2[N+](=O)[O-])SC1=S,3.26µM*,u,4.61µM*,23.1µM*,2.59µM*,u
O=C(C(=O)c1cc(Br)ccc1O)c1cc(Br)ccc1O,2.91µM*,u,u,23.1µM*,3.66µM*,2.59µM*
SMILES,HT1080 IDH1KD tx,KB-V1 cytotox,SW480 rereplic,KB-3-1 tox,HT1080-NT tox,MCF10A rerep
O=C(/C=C/c1ccc(Cl)cc1Cl)c1nc2ccccc2[nH]1,u,i,u,i,u,0.4%
CCc1cccc(NC(=O)Cn2c(=O)n(CC3CCC(C(=O)NCCc4ccccc4)CC3)c(=O)c3ccccc32)c1 (stereo not given),x,i,x,14.6µM*,x,x
CCn1c(C)nc2cc(S(N)(=O)=O)ccc21,-11.1%,i,17.9%,i,-12.7%,12.6µM*
CCOC(=O)c1cc(C)sc1NC(=O)CSc1nnnn1C,-8.2%,i,-18.0%,i,-13.9%,2.8%
CCCNC(=O)C1CCN(S(=O)(=O)c2ccc3c(c2)CCCN3C(C)=O)CC1,x,i,x,i,x,x
O=C1C=CC(=O)N1CCCCCCN1C(=O)C=CC1=O,u,18.4µM*,11.6µM*,u,u,3.66µM*
Cc1cc(C)cc(CC(Cc2nc3ccccc3[nH]2)c2nc3ccccc3[nH]2)c1 (stereo not given),u,i,-3.0%[9.22 µM],16.4µM*,18.4µM*,u
Cc1c(/C=N/NC(=O)CNc2ccccc2)c2ccccn2c1C(=O)c1ccccc1,-27.7%,3.66µM*,-13.6%,u,-15.3%,u
C[C@H](O)[C@@H]1CN2CCc3c([nH]c4ccccc34)[C@@H]2C[C@@H]1N(C)C(=O)Nc1cc(Cl)cc(Cl)c1,u,i,x,u,u,x
COc1cccc(CNC(=O)c2ccc(S(=O)(=O)N3CCCCC3)cc2)c1,-1.2%,i,x,i,3.5%,x
CC(C)(COC(=O)c1ccccc1)N1CC2CCC(C1)O2,-2.1%,i,-0.8%,i,9.5%,-1.7%
O=C(NCCc1ccccc1)c1ccc(CSc2nc3ccncc3n2Cc2ccccc2F)cc1,x,i,x,i,x,x
CC(C)Cn1nc(NC(=O)c2cccc(Cl)c2)c2cc3ccccc3nc21,x,u,x,i,x,x
CC(=O)Nc1ccc(NC(=O)C(NC(=O)c2ccc(Cl)cc2)C(C)C)cc1 (stereo not given),-1.6%,i,x,i,7.6%,x
N#C/C(=C(/O)c1ccc([N+](=O)[O-])o1)c1nc2ccccc2[nH]1,-0.9%,u,u,u,23.9%,3.26µM*
COc1ccc(N2CC3=C(C2=O)C(c2ccc(Br)cc2)NC(=O)N3C)cc1 (stereo not given),x,25.9µM*,x,i,x,x
C[n+]1cn(/N=C/c2ccccc2)c2ccccc21,u,i,1.9%,i,-6.3%,7.7%
Cc1ccc(S(=O)(=O)CCC(=O)c2ccc(O)cc2O)cc1,3.3%,i,u,u,-4.1%,18.4µM*
CCOC(=O)N1CCN(C(=O)C2CCC(=O)N(Cc3ccc(Cl)cc3)C2)CC1 (stereo not given),11.1%,i,-11.2%,i,9.4%,-5.4%

# High-throughput results deposited in PubChem BioAssay by National Center for Advancing Translational Sciences (NCATS).
